Test results reported in PubChem BioAssay AID2129 (The Scripps Research Institute Molecular Screening Center, 2009).
The campaign covered roughly 320,000 compounds. About 2,200 (0.69%) were called active. The sample holds actives, similar compounds and a random draw of the others, so the mix is not that of the screen. Unmarked numbers belong to inactive results.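 How the source made its calls: active means inhibition above the mean of all tested compounds plus 3 SD, cutoff set per campaign (cut at about 30% in these data); inactive means the rest.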

The molecules below were run against Bcl-2-like protein 1 (Homo sapiens) (UniProt Q07817) (assay: Bcl-xL/Bim BH3 interaction blockers – biochemical, fluorescence polarization, HTS, primary screen (AID 2129;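 further: 0% = DMSO wells and 100% = unlabeled Bim-BH3 peptide competitor; inhibitors lower millipolarization by displacing the labeled peptide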)). Conditions: GST-Bcl-xL / FITC-Bim BH3 peptide fluorescence polarization; at 10.9 µM; hits give high values.
Chain of Bcl-2-like protein 1 (Homo sapiens) (Q07817 whole entry, looked up): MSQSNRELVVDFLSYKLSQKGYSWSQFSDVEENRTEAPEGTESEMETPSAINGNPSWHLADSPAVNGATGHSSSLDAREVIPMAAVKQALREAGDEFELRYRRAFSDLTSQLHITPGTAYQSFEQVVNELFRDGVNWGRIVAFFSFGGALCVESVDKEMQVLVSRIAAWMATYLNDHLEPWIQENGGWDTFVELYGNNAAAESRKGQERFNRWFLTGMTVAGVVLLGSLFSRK
`CCOc1ccc(-n2c(SCC(=O)NC3CCS(=O)(=O)C3)nnc2-c2cccnc2)cc1` (stereo unspecified) gave an inhibition of -6.49%. `Cc1cc2oc(=O)cc(CN(C)Cc3ccc(OC(F)F)cc3)c2cc1Cl` was tested, and the inhibition was 0.69%. `CCN(CC)CCNC(=O)c1ccc(NC(=O)c2c(F)cccc2Cl)cc1` showed an inhibition of -0.4%. In the case of `CC(=O)N1CCc2c(sc(NC(=O)CCS(=O)(=O)c3ccc(C)cc3)c2C(N)=O)C1`, the inhibition was 6.13%. `C=CCNc1nnc(SCC(=O)N2CCCCC2)c2ccccc12` was tested, and the inhibition was 108% (active). In the case of `O=C(NC1CC2CCCC(C1)N2C(=O)N1CCCCC1)C1CCCCC1` (stereo unspecified), the inhibition was 0.87%. In the case of `CCOc1ccc(C(=O)NC2CCN(C(=O)Nc3ccccc3OC)CC2)cc1`, the inhibition was 1.4%. Work on `COc1cccc(COc2ccc(N(C)S(=O)(=O)c3ccccc3)cc2)c1` yielded an inhibition of -4.97%. `NC(=O)CC(NC(=O)Cc1cccc2ccccc12)c1ccc(NCc2cc(F)ccc2F)c([N+](=O)[O-])c1` (stereo unspecified) was tested, and the inhibition was -3.93%. `O=C(NCCSCc1ccccc1)c1ccc(Cl)c(S(=O)(=O)N2CCOCC2)c1` was tested, and the inhibition was 1.38%. `COc1ccccc1NC(=S)N1CCC(NC(=O)C23CC4CC(CC(C4)C2)C3)CC1` showed an inhibition of 2.22%. `CCN1C(=O)[C@@H]2[C@@H](c3ccc(-c4ccc(OC)cc4)c(OC)c3)N3CCC[C@@]3(C(=O)OC)[C@@H]2C1=O` showed an inhibition of 4.65%. With `Cc1cc2ccccc2n1CCC(=O)O` the inhibition was 52.5% (active). In the case of `CCC1CCCCN1C(=O)CSc1nc2c(c(=O)n1C)SC(C)C2` (stereo unspecified), the inhibition was 2.98%. `CCc1ccccc1NC(=O)NCCN1CCCCC1` gave an inhibition of 5.44%. With `CNC(=O)c1cccc2nc3ccccc3nc12` the inhibition was 8.33%. In the case of `COc1ccccc1Cn1c(CO)nc2ccccc21`, the inhibition was 0.35%. For `CCOC(=O)c1c(C)n(C)c2ccc(OC)c(NC(=O)CN3CCC4(CC3)OCCO4)c12`, the inhibition was -7.5%. `O=C(NCc1cc(C(F)(F)F)cc(C(F)(F)F)c1)C1CC(c2cccc(F)c2)=NO1` (stereo unspecified) was tested, and the inhibition was 1.88%. `Cc1noc(C)c1C(=O)NCC1COc2ccccc2O1` (stereo unspecified) gave an inhibition of -7.18%. For `Clc1ccccc1CSc1nnc(-c2ccco2)c(-c2ccco2)n1`, the inhibition was 37% (active). Work on `Cc1cnc(C(=O)Oc2cccc(Cl)c2Cl)cn1` yielded an inhibition of 9.01%. With `Cc1ccc(S(=O)(=O)NNC(=O)/C=C/c2cccc(F)c2)cc1` the inhibition was 6.57%. For `Cc1nnsc1S(=O)(=O)Cc1ccccc1Cl`, the inhibition was 1.84%. `CC(=O)CC[C@@H](C)O[C@@H]1OC(C)[C@H](O)CC1O` (stereo partly specified) gave an inhibition of 1.11%. `Cc1cccc(C)c1NC(=O)CN(C)C(=O)CCC(=O)c1ccccc1` gave an inhibition of 7.72%. Work on `O=C(Nc1cc(S(=O)(=O)N2CCOCC2)ccc1OCC(F)(F)F)c1ccc(N2CCCC2=O)cc1` yielded an inhibition of -2.38%. With `CC(=O)Nc1ccc(NS(=O)(=O)c2cc(C)sc2C)cc1` the inhibition was 1.44%. In the case of `CC(C)c1ccc(C2C(C(=O)c3ccco3)=C(O)C(=O)N2CC2CCCO2)cc1` (stereo unspecified), the inhibition was 1.85%. In the case of `Cc1noc(C)c1CSCC(=O)Nc1nc2ccc(Oc3ccccc3)cc2s1`, the inhibition was 3.02%. In the case of `CC(C)N(C(=O)COC(=O)c1ccccc1C(=O)N1CCN(c2ccc(F)cc2)CC1)C(C)C`, the inhibition was 10.7%. `Cc1cc(C)c(/C=C2\C(=O)Nc3ccccc32)[nH]1` was tested, and the inhibition was 163% (active). With `Cc1cccc(C(=O)OCC(=O)NCC(C)C)c1O` the inhibition was 2.99%. With `COCCNC(=O)C(c1ccc(C)cc1)N(C(=O)CCC(=O)Nc1ccccn1)c1cccc(C)c1` (stereo unspecified) the inhibition was 3.67%. `COC(=O)Cc1cc(=O)oc2c(C)c(O)ccc12` gave an inhibition of 4.68%. For `O=C(C1CCC1)N1CCc2cc(S(=O)(=O)NCc3cccnc3)ccc21`, the inhibition was 1.18%. For `O=c1cc(CO)oc(C(Nc2cccc(C(F)(F)F)c2)c2ccccn2)c1O` (stereo unspecified), the inhibition was 33.9% (active). Work on `CC(=O)N1c2ccc(S(=O)(=O)N3CCC(C(=O)NC4CCCC(C)C4C)CC3)cc2CC1C` (stereo unspecified) yielded an inhibition of 0.13%. Work on `O=C(COC(=O)c1ccco1)NCc1ccc(Cl)cc1` yielded an inhibition of 3.7%. `O=c1[nH]c(-c2ccccc2)c(-c2ccccc2)[nH]1` was tested, and the inhibition was 1.54%. `Cc1ccc(S(=O)(=O)C(C#N)c2nc3ccccc3nc2N2CCCC2)cc1C` (stereo unspecified) was tested, and the inhibition was 87.6% (active). With `Cc1cccn2c(=O)c3cc(C#N)c(=NC(=O)c4cccnc4)n(CC4CCCO4)c3nc12` (stereo unspecified) the inhibition was 47.4% (active). `O=S(=O)([N-]c1nc2ccccc2nc1-[n+]1ccc(Cc2ccccc2)cc1)c1ccc(Br)s1` was tested, and the inhibition was 82.6% (active). `O=C(O)CC(c1ccccc1F)N1Cc2ccccc2C1=O` (stereo unspecified) was tested, and the inhibition was -0.17%. `CC(C)=CCCC(C)CN1CCC(n2nccc2NC(=O)c2ccccc2)CC1` (stereo unspecified) showed an inhibition of 3.8%. `Clc1cc(NC2CCCCC2)ncn1` gave an inhibition of 6.31%. `C[N+](C)(CCCCCC[N+](C)(C)CCCN1C(=O)c2cccc3cccc(c23)C1=O)CCCN1C(=O)c2cccc3cccc(c23)C1=O` showed an inhibition of 1.22%. `O=C(CN1CCSCC1)N/N=C/c1ccc(F)cc1F` was tested, and the inhibition was 2.55%. In the case of `CCOc1ccc(N2CC(C(=O)NCCN3C(=O)S/C(=C\c4cccnc4)C3=O)CC2=O)cc1` (stereo unspecified), the inhibition was -5.5%. `CCc1cccc(C)c1N1C(=O)CN(Cc2ccccc2)C1=S` showed an inhibition of -7.16%. `CCCCCCn1c(CN2CCCC(C)C2)nc2c1c(=O)n(C)c(=O)n2C` (stereo unspecified) gave an inhibition of -0.05%. `O=C(N/N=C\c1cc(Br)c(Br)o1)C1COc2ccccc2O1` (stereo unspecified) showed an inhibition of 8.03%. In the case of `C=CCn1c(SCCOc2ccc(OC)cc2)nnc1C(NC(=O)c1ccc(OC)cc1)C(C)C` (stereo unspecified), the inhibition was 4.55%. With `C[n+]1ccccc1C1CCCC/C1=N\Nc1ccc([N+](=O)[O-])cc1[N+](=O)[O-]` (stereo unspecified) the inhibition was -14.1%. `CN(C(=O)COC(=O)c1nc(Cl)ccc1Cl)C1CCS(=O)(=O)C1` (stereo unspecified) showed an inhibition of -2.39%. In the case of `CCOC(=O)c1sc2nc(C)nc(SCC(N)=O)c2c1C`, the inhibition was 3.97%. `CCCc1nc2scc(-c3ccc(C)cc3)c2c(=O)n1N` was tested, and the inhibition was 1.66%. With `O=C(CC1N=C2c3ccccc3N=C(SCc3ccccc3Cl)N2C1=O)NCc1ccco1` (stereo unspecified) the inhibition was 15%. `CN(CCO)S(=O)(=O)c1ccc2c(c1)C(=O)c1cc(S(=O)(=O)N(C)CCO)ccc1-2` showed an inhibition of 1.55%. Work on `CC1CCN(Cc2nc3c(c(=O)n(C)c(=O)n3C)n2CCc2ccccc2)CC1` yielded an inhibition of -4.09%. For `Fc1ccc(CNc2nc3ccccc3n3nnnc23)cc1`, the inhibition was 49% (active). Work on `Cc1ccc(NC(=O)C2CC2c2ccccc2)cc1` (stereo unspecified) yielded an inhibition of 2.22%. With `Cc1cc2oc3ccc(NCCC4CCCN4C)cc3c(=O)c2cc1C` (stereo unspecified) the inhibition was 40.9% (active). Molecule `Cc1ccc(S(=O)(=O)CC(=O)NC(C)c2ccccc2)cc1` (stereo unspecified) has an inhibition of -0.31%. In the case of `CC(=O)n1c(C=Nc2ccccc2)c(O)c2ccccc21`, the inhibition was -15.2%. With `CCCn1c(C2CCCN2c2nc(-c3ccc(OC)cc3)cs2)nc2ccccc21` (stereo unspecified) the inhibition was 7.05%. `Cc1cc(NC(=O)CSc2nc3c(cc2C#N)CCCCC3)no1` gave an inhibition of 0.61%. With `O=c1[nH]c(=O)c2nc3ccccc3nc2[nH]1` the inhibition was 33.4% (active). For `Cc1nn(C(=O)c2ccoc2C)c(N)c1-c1ccccc1`, the inhibition was 173% (active). With `COc1ccc(CCNC(=O)COC(=O)c2cc(=O)c3ccccc3o2)cc1` the inhibition was -7.08%. Molecule `Cc1ccc(S(=O)(=O)Nc2nc3ccccc3nc2N2CCc3ccccc3C2)cc1` has an inhibition of 6.46%. `Oc1ccc(-c2onc3ccc(Cl)cc23)cc1` was tested, and the inhibition was 3.11%. `COC(=O)c1cccc(N2C(=O)C3C4C=CC(CC4)C3C2=O)c1` (stereo unspecified) gave an inhibition of 2.84%. `Cc1ccnc(NC(=O)c2ccoc2C)c1` was tested, and the inhibition was 32.4% (active). For `CC(C)(C)OC(=O)NCCCC1=CC2=CC(=O)C(C)(OC(=O)c3ccco3)C(=O)C2=CO1` (stereo unspecified), the inhibition was 62.9% (active). `CCCc1cc(=O)[nH]c(SCC(=O)c2c(N)n(CC(C)C)c(=O)n(C)c2=O)n1` showed an inhibition of -0.53%. For `Cc1ccc(C)c(NC(=S)NNC(=S)Nc2ccc(C(C)C)cc2)c1`, the inhibition was 18%. For `Cc1oc2c(C)c3oc(=O)c(CC(=O)N[C@@H](CC(C)C)C(=O)N[C@@H](Cc4ccccc4)C(=O)O)c(C)c3cc2c1C`, the inhibition was 10.3%. Work on `CCOC(=O)c1ccc(NC(=O)c2c(NCc3ccccc3)[nH]c(=O)[nH]c2=O)cc1` yielded an inhibition of 2.87%. `Cc1nn(-c2ccc([N+](=O)[O-])cc2)c(N)c1-c1ccccc1` was tested, and the inhibition was -20.3%. `COc1ccccc1C(=O)Nc1ccccc1C(=O)Nc1ccccc1` gave an inhibition of -2.98%. `O=c1cc(CO)oc(C(Nc2cccc([N+](=O)[O-])c2)c2ccccn2)c1O` (stereo unspecified) was tested, and the inhibition was 13.9%. In the case of `CC(C)c1ccc(NC(=S)NNc2ccc(Cl)c(C(=O)O)c2)cc1`, the inhibition was 115% (active). Molecule `CCOc1ccc(C2C3=C(CCCC3=O)N(CC(=O)O)C3=C2C(=O)CCC3)cc1` has an inhibition of 6.72%. `CCC(C)NC(=O)/C=C/c1ccc(S(=O)(=O)NCc2ccco2)cc1` (stereo unspecified) was tested, and the inhibition was 3.42%. For `CCOCC(=O)NCc1ccc2c(c1)cc(C)n2C`, the inhibition was 19.5%. With `COc1ccc(C2=CC(c3cccc(OC)c3)n3nnnc3N2)cc1` (stereo unspecified) the inhibition was 29.1%. `CCN(CC)c1ccc2oc(=O)c(C)nc2c1` was tested, and the inhibition was 31.2% (active). For `Cc1ccc2nc(COc3ccc(N(C)S(=O)(=O)c4ccccc4)cc3)cc(=O)n2c1`, the inhibition was 36.5% (active). `CCCn1c(C(C)Nc2nc(-c3ccc(C)cc3)cs2)nc2cc(Cl)c(N3CCCCC3)cc21` (stereo unspecified) showed an inhibition of 4.98%. In the case of `Cc1c(C(=O)NC2CCCCC2)oc2ccccc12`, the inhibition was -0.72%. `Cc1ccc(CNC(=O)C(=O)c2cn(CC(=O)N3CCCC3)c3ccccc23)cc1` showed an inhibition of 5.15%. `COC(=O)C1CCN(C(=O)c2cc(=O)[nH]c3ccccc23)CC1` was tested, and the inhibition was 1.35%. For `CCN(c1ccccc1)S(=O)(=O)c1ccc(OCC(=O)N2CCCC2)cc1`, the inhibition was 3.8%. Work on `NNC(=O)c1oc2nc(-c3ccccc3)cc(-c3ccco3)c2c1N` yielded an inhibition of -35.7%. With `COc1ccc(Nc2ccc([N+](=O)[O-])cn2)cn1` the inhibition was 47.6% (active).
